# High-throughput results: PubChem BioAssay, Broad Institute
# MITF inhib – blocks MITF activity; 37,000 tested, 0.28% active; AID 2240; TRPM1 promoter luciferase, luminescence, 24 h; inhibition, % (concentration not given with the values); in the data active = inhibition above about 85%; inconclusive = no clear call, values can overlap the other calls; inactive = below about 68%;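 note: human melanocyte line stably carrying TRPM1 promoter luciferase reporter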
# Shh pathway inh – blocks Sonic Hedgehog signaling; Shh-LIGHT2 Gli-luciferase reporter, 30 h; inhibition, % (no concentration beside the values); 22,000 tested, 2.1% active;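 active = mean inhibition across valid replicates above about 65%, limit read from the data; inconclusive = mean under the limit, yet half or more replicates past it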;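 note: pathway switched on by Shh-conditioned medium diluted 1 in 25 in low serum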
# YB-1 expr inh – YB-1 expression inhibition. U2OS, qRT-PCR YB-1 vs CDIP delta delta Cp, 16 h; hits give high values; zero = DMSO, each unit about twofold. delta delta Cp (YB-1 minus CDIP) (no concentration beside the values). 30,000 tested, 0.37% active;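 active = delta delta Cp rounded down to an integer at or above 3, about 3 SD of DMSO wells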;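 note: higher means less YB-1 transcript or more CDIP transcript relative to DMSO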
# PD-1 reversal – activators reversing PD-1 mediated T-cell inhibition. primary human CD4 T cells, PD-L1 beads, CellTiter-Glo 96 h. activation, % (concentration not given with the values). 29,000 tested, under 10 active. AID 2316; call rule not given here;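 note: 0% = median vehicle wells and 100% = positive control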
# Numbers without * were called inactive; ? = inconclusive; . = no result shown; ! = a repeat was not active. The full list was thinned out, with hits kept by preference.
SMILES,MITF inhib,Shh pathway inh,YB-1 expr inh,PD-1 reversal
O=c1c2ccccc2[nH]c(=S)n1-c1cc(C(F)(F)F)cc(C(F)(F)F)c1,9,18,0.18,-1
CO[C@H]1[C@H](O)[C@H](O[C@H]2CC[C@]3(C)C4CC[C@]5(C)[C@H](C6=CC(=O)OC6)CC[C@]5(O)C4CC[C@@H]3C2)O[C@@H](C)[C@@H]1O (some centres undefined),31,-5,-0.012,-35
c1ccc(CCCN2CCN(CCOC(c3ccccc3)c3ccccc3)CC2)cc1,21,86*,22*,.
CCc1nc2ccccc2c(=O)n1-c1ccccc1Cl,25,-32,-0.19,1
CC(C)(C)c1cc(C=C(C#N)C#N)cc(C(C)(C)C)c1O,88*,104*,0.23,-34
COC(=O)[C@@]12C(=O)C(C)C(=O)[C@]1(C)C(C)=C[C@H]1[C@]3(C)CC[C@H](OC(C)=O)C(C)(C)[C@H]3CC[C@@]12C (some centres undefined),-15,-10,0.0092,3
CC(C)c1cc2c(cc1O)[C@@]1(C)C[C@@H](O)CC(C)(CO)C1CC2 (some centres undefined),-7,-4,-0.14,1
C/C1=C/C(=O)O[C@@H]2C[C@@H](CC[C@H](C)/C=C\CC1)O[C@@](O)([C@@H]1CSC(=O)N1)C2,48,102*,0.042,.
CC(C)c1cc2c(cc1O)[C@@]1(C)C[C@@H](O)CC(C)(C)C1CC2 (some centres undefined),-4,-21,4.5*,-1
COC(=O)c1ccc(OP2(=O)COc3ccccc3OC2)cc1,-3,-12,-0.094,1
COc1ccc(Cl)cc1NC1=NCC(C)S1 (centres undefined),-7,-38,10*,-1
O=C1CC=C2C3CC4N(CCC45c4ccccc4N1C25)C/C3=C/CO (centres undefined),7,16,10*,1
CCNC(=O)[C@H]1O[C@@H](n2cnc3c(N)ncnc32)C(O)[C@H]1O (some centres undefined),-1,42,-0.28,8
CCC(C)[C@H]1O[C@]2(C=C[C@@H]1C)C[C@@H]1C[C@@H](C/C=C(\C)[C@@H](OC3C[C@H](OC)C(O[C@H]4C[C@H](OC)[C@@H](O)[C@H](C)O4)[C@H](C)O3)[C@@H](C)/C=C/C=C3\CO[C@@H]4[C@H](O)C(C)=C[C@@H](C(=O)O1)[C@]34O)O2 (some centres undefined),100*,5,0.19,.
COC[C@H]([C@@H](O)[C@@H](O)C(=O)NCC[C@@H](C)c1nc(/C=C/C[C@H]2OC3(C[C@H](O)[C@H]2C)OC([C@@H](C[C@@H](O)[C@@H](C)[C@@H](O)[C@@H](C)/C=C(C)/C(C)=C/C=C/C(C)=C\C#N)OC)[C@@H](OP(=O)(O)O)C3(C)C)co1)N(C)C (some centres undefined),65,105*,0.95,-42
COc1ccc([C@H]2Oc3c(I)c(OC)cc(OC)c3C[C@@H]2O)cc1OC,7,28,-0.24,.
COC1CC(OC2C(C)OC(OC3C(C)OC(OC4C(C)OC(O[C@H]5CC[C@@]6(C)C(=CC[C@]7(O)C6CC(OC(=O)c6ccccc6)[C@@]6(C)[C@]7(O)CC[C@@]6(O)C(C)=O)C5)CC4OC)CC3OC)CC2OC)OC(C)C1O (some centres undefined),35,-48,0.22,-4
CO[C@H](C)C(O)(C(=O)OCC1=CCN2CC[C@H](O)[C@@H]12)C(C)C (some centres undefined),-10,-68,-0.47,.
FC(F)(F)c1ccc2c(c1)N(CCCN1CCN(CCCl)CC1)c1ccccc1S2,18,66*,-16,-8
CC[C@@H]1/C=C\C=C\C[C@H](C)C(O)[C@](C)(O)C(=O)[C@H](C)C(O)[C@H](C)C(=O)[C@H](C)[C@@H](O)[C@H](C)/C=C/C(=O)O[C@H]2[C@@H](C)[C@@H](CC1)O[C@@]1(CC[C@@H](C)[C@@H](C[C@H](C)O)O1)[C@@H]2C (some centres undefined),75,108*,-0.57,-15
Fc1ccc(C(OCCN2CCN(C/C=C/c3ccccc3)CC2)c2ccc(F)cc2)cc1,100*,84*,0.45,.
COc1ccc(C(=O)O[C@H]2CC[C@@]3(C)[C@@H]4CC[C@H]5[C@]6(O)C[C@H](O)[C@@]7(O)[C@@H](CN8C[C@@H](C)CC[C@H]8[C@@]7(C)O)[C@]6(O)C[C@@]53O[C@]24O)cc1OC,-10,-20,-0.21,.
Cc1c2ccncc2c(C)c2c1[nH]c1ccccc12,28,71*,1.3,-18
COc1ccc2c3c1O[C@H]1[C@@H](O)CC=C4[C@@H](C2)N(C)CC[C@]431,-8,-37,0.24,.
O=C1CCCC2C3CC(CN12)[C@@H]1CCCCN1C3 (some centres undefined),-2,3,-0.65,.
SMILES,MITF inhib,Shh pathway inh,YB-1 expr inh,PD-1 reversal
C=C1[C@@H](C)[C@H]2[C@H](Cc3ccccc3)NC(=O)[C@]23[C@H](OC(C)=O)C=C[C@](C)(O)C(=O)[C@@H](C)C/C=C/[C@H]3[C@@H]1O,57,73*,-0.099,.
COc1ccc(C[C@H]2NC[C@H](O)[C@H]2OC(C)=O)cc1,104*,107*,1.2,.
CC1=CC(=O)c2c(O)cccc2C1=O,97*,97*,0.085,.
COC(=O)CC1=C(C(=O)OC)C2(C(=O)Nc3ccccc32)C(C(=O)OC)=C(N)O1 (centres undefined),9,-4,-0.089,-1
Fc1ccc(C(OCCN2CCN(CCCc3ccccc3)CC2)c2ccc(F)cc2)cc1,7,67*!,0.82,.
C/C=C/[C@@H]1[C@H]2C[C@@H](C)CC[C@@H]2C(C)=C[C@H]1C(=O)c1c(O)c(-c2ccc(O)cc2)c[nH]c1=O,20,-9,0.97,-1
N#CC(C#N)=Cc1ccc(O)c(O)c1,1,?,-0.22,-1
C=CC(C)(C)[C@]12C=C(OC)C(=O)N3/C(=C/c4cnc[nH]4)C(=O)N[C@@]31N(OC)c1ccccc12,11,-4,-0.079,0
O=C1NC(=O)C(=C/C=C/c2ccccc2)C(=O)N1,87*,?,0.17,-9
CCOCN(C(=O)CCl)c1c(C)cccc1CC,99*,80*,-0.18,.
C[C@H](CO)N1C[C@H](C)[C@H](CN(C)C(=O)Oc2cccc3ccccc23)OCc2cn(nn2)CCCC1=O,.,.,0.079,.
N#CC(C#N)=NNc1ccc(OC(F)(F)F)cc1,67,82*,0.85,-50
CO[C@H]1[C@H](O)[C@H](O[C@H]2CC[C@]3(C)C4CC[C@]5(C)[C@H](C6=CC(=O)OC6)CC[C@]5(O)C4CC[C@@H]3C2)O[C@@H](C)[C@@H]1O[C@@H]1O[C@H](CO[C@@H]2O[C@H](CO)[C@@H](O)[C@H](O)[C@H]2O)[C@@H](O)[C@H](O)[C@H]1O (some centres undefined),31,-5,-0.089,-12
